Here are results for 45 compounds from PubChem BioAssay.

Molecules are shown by their SMILES. Unmarked numbers belong to inactive results. The list shows a part of the results. The source made the active and inactive calls.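 Rule for the calls, unless noted: active = inhibition above the hit cutoff set in the earlier primary screen (cut at about 27% in these data); inactive = the rest.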

Assay [1] has as its target Protein phosphatase methylesterase 1 (Homo sapiens) (UniProt Q9Y570). Kind of assay: human PME-1 methylesterase inhibition confirmation – biochemical, fluorescence polarization, FP-Rh probe, triplicate (AID 2171).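 Note: 0% = enzyme with DMSO and 100% = wells lacking PME-1.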 The following applies: recombinant PME-1, FP-Rh probe fluorescence polarization; at 5.9 µM; hits give high values.
Assay [2] addresses Bcl-2-like protein 1 (Homo sapiens) (UniProt Q07817). The experiment in a line: Bcl-xL BH3-peptide displacement, hit confirmation – biochemical, fluorescence polarization, counter-screen for MCL1 inhibitor project (AID 2166;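 active = inhibition above a cutoff equal to the mean inhibition of all tested compounds plus 3 SD, cut at about 30% in these data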). The following applies: GST-Bcl-xL / FITC-Bim BH3 peptide FP binding; at 10.9 µM; hits give high values.
Assay [3] addresses Induced myeloid leukemia cell differentiation protein Mcl-1 (Homo sapiens) (UniProt Q07820). Kind of assay: MCL1-BIM peptide interaction disruptors – biochemical, fluorescence polarization, triplicate, confirmation (AID 2168;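 active = inhibition above the average of all tested compounds plus 3 SD, cut at about 40% in these data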;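 note: 0% = DMSO wells and 100% = unlabeled Bim-BH3 control peptide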). The following applies: GST-MCL1 / FITC-Bim-BH3 fluorescence polarization; at 10.9 µM; hits give high values.
Assay [4] deals with Platelet-activating factor acetylhydrolase (Homo sapiens) (UniProt Q13093). The experiment in a line: inhibition of plasma PAF acetylhydrolase – biochemical, fluorescence polarization, human, confirmation (AID 463230;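 active = mean inhibition of the triplicate above the hit cutoff set for the earlier primary screen, cut at about 25% in these data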;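 note: 0% = enzyme with DMSO and 100% = wells lacking pPAFAH enzyme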). The following applies: recombinant pPAFAH, FP-Rh probe fluorescence polarization; at 3.39 µM; hits give high values.
Sequence of Platelet-activating factor acetylhydrolase (Homo sapiens) (Q13093 whole entry, looked up): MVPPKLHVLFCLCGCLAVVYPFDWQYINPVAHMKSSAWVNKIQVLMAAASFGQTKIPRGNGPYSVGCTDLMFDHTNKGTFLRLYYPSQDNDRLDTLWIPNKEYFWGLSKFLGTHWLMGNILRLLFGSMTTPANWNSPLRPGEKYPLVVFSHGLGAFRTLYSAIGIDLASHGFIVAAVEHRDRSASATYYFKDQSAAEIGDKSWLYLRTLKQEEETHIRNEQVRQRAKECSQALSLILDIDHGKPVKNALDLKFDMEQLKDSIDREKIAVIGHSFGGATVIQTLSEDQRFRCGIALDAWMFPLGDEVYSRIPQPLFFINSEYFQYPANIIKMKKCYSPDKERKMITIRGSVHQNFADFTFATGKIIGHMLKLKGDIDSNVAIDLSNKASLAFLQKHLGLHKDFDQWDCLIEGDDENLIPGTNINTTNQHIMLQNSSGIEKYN
Assay [5] concerns the target Insulin-degrading enzyme (Homo sapiens) (UniProt P14735). Kind of assay: cellular IDE Abeta-cleavage inhibition – fluorescence polarization, HEK cells, FAbetaB substrate, confirmation (AID 435028;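 active = mean inhibition across triplicate wells above the cutoff set by the earlier primary insulin-degrading enzyme screen, cut at about 16% in these data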;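 note: 0% = DMSO wells and 100% = 60 µM reference IDE inhibitor Ii1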). The settings on record: at 5.59 µM, hits give high values.
Assay [6] is described as follows: HEK cell viability loss – luminescence, cytotoxicity control for IDE inhibitor project (AID 449730; in the data active = inhibition above about 22%;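 note: 0% = vehicle wells and 100% = reference cytotoxic drug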). The following applies: HEK293 cytotoxicity, ATP luminescence; at 5.59 µM; hits give high values.
Assay [7] deals with Oxysterols receptor LXR-beta (Homo sapiens) (UniProt P55055). Kind of assay: nonspecific reporter activation via LXR – cell-based, luminescence, HEK293, H. contortus campaign, counter-screen for hcDAF-12 agonist project, confirmation (AID 743027;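 active = mean percent activation of the reporter above a cutoff set as the average over tested compounds plus their standard deviation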). The settings on record: HEK293 Gal4-LXR tk-luc reporter, 24 h, at 6.8 µM, hits give high values, normalized: DMSO 0%, positive control 100%.
Sequence of Oxysterols receptor LXR-beta (Homo sapiens) (P55055 whole entry, looked up, the tested form may be a part): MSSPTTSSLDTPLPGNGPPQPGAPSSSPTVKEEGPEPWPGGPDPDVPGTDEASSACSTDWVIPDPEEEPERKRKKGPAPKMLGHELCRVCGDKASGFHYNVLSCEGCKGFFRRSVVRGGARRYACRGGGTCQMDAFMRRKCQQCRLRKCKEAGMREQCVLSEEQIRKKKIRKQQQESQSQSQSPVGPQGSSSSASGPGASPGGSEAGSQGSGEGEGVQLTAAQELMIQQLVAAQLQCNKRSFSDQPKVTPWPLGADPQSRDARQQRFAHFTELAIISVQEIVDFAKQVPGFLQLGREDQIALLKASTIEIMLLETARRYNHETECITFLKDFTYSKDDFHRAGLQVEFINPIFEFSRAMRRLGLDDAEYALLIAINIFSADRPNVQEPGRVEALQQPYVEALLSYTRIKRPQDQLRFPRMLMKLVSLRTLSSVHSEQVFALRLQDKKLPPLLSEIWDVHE

In assay [8] the test system is Nuclear hormone receptor DAF-12 (Haemonchus contortus). Kind of assay: hcDAF-12 luciferase reporter activation, retest – cell-based, luminescence, HEK293, lit1-tk-luc, triplicate, confirmation (AID 743032;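 active = mean activation across triplicate tests above the threshold derived from the earlier primary screen, cut at about 5.5% in these data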;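 note: 0% = DMSO only wells and 100% = 3 µM Δ7-dafachronic acid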). The settings on record: HEK293 hcDAF-12 lit1-tk-luc reporter, at 6.8 µM, hits give high values, % of Δ7-dafachronic acid response.
Assay [9] in a line: reduced OD of T4-infected AddAB+ E. coli – absorbance, E. coli V3065, T4 phage, triplicate, AddAB inhibitor project, confirmation (AID 488942;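 active = mean inhibition above a set limit taken from the earlier primary screen, cut at about 13% in these data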;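 note: higher means less bacterial growth since AddAB block lets phage replicate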). The following applies: E. coli V3065 expressing H. pylori AddAB, at 11.9 µM, hits give high values, T4 phage with gene 2 nonsense mutations.
Assay [10] in a line: reduced OD of phage-infected RecBCD+ V66 E. coli – absorbance, mutant T4 phage, counter-screen for AddAB inhibitor project (AID 488955;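 active = mean inhibition above the mean of solvent-only control wells plus 3 SD, cut at about 4% in these data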;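 note: optical density read after an 18 h incubation at 37 °C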). The settings on record: OD growth, at 11.9 µM, hits give high values.
Assay [11] is described as follows: bacterial growth inhibitors – absorbance, counter-screen for AddAB inhibitor project, confirmation (AID 488956; in the data active = inhibition above about 25%). The following applies: bacterial viability, absorbance (AddAB counterscreen); at 11.9 µM; hits give high values.
Assay [12] is described as follows: reduced OD of V66 E. coli with T4 gene 2 phage – absorbance, RecBCD inhibitor project, confirmation (AID 651982;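 active = mean inhibition over triplicates exceeding the hit threshold derived in the original primary screen, cut at about 11% in these data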). The settings on record: E. coli V66 + T4 2- phage, growth OD; at 11.9 µM; hits give high values.
A short description of assay [13]: bacterial growth inhibition – absorbance, high throughput, counter-screen for RecBCD inhibitor project (AID 651983; in the data active = inhibition above about 20%;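 note: E. coli strain V66 grown with compound alone and no phage infection; 0% = bacteria with DMSO vehicle only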). The settings on record: E. coli viability, absorbance (OD) growth; at 11.9 µM; hits give high values.
Assay [14] can be described thus: reduced optical density, T4-challenged addAB+ bacteria – absorbance, E. coli V3065, T4 phage, counter-screen for RecBCD inhibitor project, confirmation (AID 651984;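 active = mean inhibition above the solvent-only control wells' mean plus 3 SD, cut at about 22% in these data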;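 note: higher means less bacterial growth from phage killing when AddAB is blocked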). The settings on record: E. coli expressing H. pylori AddAB + T4 phage, OD growth; at 11.9 µM; hits give high values; gene 2 mutant T4, recBCD-deleted host.
Assay [15] in a line: BSA probe fluorescence interference – biochemical, TAMRA-labeled BSA, counter-screen for TCR-CD3 interaction inhibitor project (AID 652035; in the data active = inhibition above about 23%;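 note: 0% = buffer low control and 100% = reference high control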). The following applies: TAMRA-labeled BSA probe fluorescence counterscreen; at 9.4 µM; hits give high values.
Assay [16] has as its system T-cell receptor (TCR)-CD3 interaction, human. The experiment in a line: blockers of TCR binding to CD3 – biochemical, fluorescence, TAMRA-labeled TCR probe, confirmation (AID 652036; in the data active = inhibition above about 19%). The following applies: TAMRA-labeled TCR probe fluorescence binding assay; at 9.4 µM; hits give high values.
The target of assay [17] is (Lyso)-N-acylphosphatidylethanolamine lipase (Mus musculus) (UniProt Q8VD66). Kind of assay: mouse ABHD4 hydrolase blockers, triplicate – biochemical, fluorescence polarization, confirmation (AID 720658;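 active = mean inhibition across replicates above the hit cutoff set in the primary screen, cut at about 30% in these data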;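 note: 0% = wild-type ABHD4 with DMSO and 100% = catalytically dead S159A mutant with DMSO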). The settings on record: purified mABHD4, FP-Rh probe fluorescence polarization; at 8.92 µM; hits give high values.
Sequence of (Lyso)-N-acylphosphatidylethanolamine lipase (Mus musculus) (Q8VD66 whole entry, looked up): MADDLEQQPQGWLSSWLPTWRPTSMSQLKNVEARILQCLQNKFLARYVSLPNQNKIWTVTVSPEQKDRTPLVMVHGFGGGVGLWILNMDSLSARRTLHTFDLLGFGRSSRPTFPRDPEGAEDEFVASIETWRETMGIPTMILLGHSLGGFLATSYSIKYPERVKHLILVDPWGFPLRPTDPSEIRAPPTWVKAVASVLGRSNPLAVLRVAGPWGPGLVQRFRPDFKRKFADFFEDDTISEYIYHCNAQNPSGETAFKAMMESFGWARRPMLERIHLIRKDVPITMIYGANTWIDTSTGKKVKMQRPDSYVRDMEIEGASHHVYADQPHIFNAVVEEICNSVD
The target in assay [18] is Protein-arginine deiminase type-4 (Homo sapiens) (UniProt Q9UM07). The experiment in a line: protein arginine deiminase 4 blockade, retest – biochemical, fluorescence polarization, confirmation (AID 488796;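 active = mean inhibition across replicates above the hit cutoff set by the earlier primary screen, cut at about 15% in these data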;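 note: inhibitors block active-site labeling by the probe so polarization falls; 0% = PAD4 with probe and DMSO and 100% = probe without PAD4 enzyme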). The settings on record: recombinant PAD4, RCA probe fluorescence polarization; at 6.36 µM; hits give high values.
Sequence of Protein-arginine deiminase type-4 (Homo sapiens) (Q9UM07 whole entry, looked up): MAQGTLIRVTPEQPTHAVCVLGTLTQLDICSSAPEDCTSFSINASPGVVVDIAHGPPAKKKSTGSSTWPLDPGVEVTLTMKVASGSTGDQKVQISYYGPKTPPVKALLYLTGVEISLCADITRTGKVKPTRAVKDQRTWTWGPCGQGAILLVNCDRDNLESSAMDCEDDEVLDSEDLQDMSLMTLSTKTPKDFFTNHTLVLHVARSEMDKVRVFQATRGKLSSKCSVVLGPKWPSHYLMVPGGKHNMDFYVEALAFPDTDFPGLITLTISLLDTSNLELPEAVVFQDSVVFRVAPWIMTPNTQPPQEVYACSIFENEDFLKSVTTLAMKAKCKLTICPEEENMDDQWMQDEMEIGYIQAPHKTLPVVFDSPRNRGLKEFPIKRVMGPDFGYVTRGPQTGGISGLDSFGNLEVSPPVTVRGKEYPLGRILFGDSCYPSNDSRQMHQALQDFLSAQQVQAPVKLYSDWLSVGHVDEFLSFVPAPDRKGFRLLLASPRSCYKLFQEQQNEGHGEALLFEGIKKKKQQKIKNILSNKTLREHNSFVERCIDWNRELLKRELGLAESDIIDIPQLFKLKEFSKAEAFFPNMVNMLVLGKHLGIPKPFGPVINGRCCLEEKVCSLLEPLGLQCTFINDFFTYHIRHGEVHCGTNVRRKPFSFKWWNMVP

Sequence of Protein phosphatase methylesterase 1 (Homo sapiens) (Q9Y570 whole entry, looked up): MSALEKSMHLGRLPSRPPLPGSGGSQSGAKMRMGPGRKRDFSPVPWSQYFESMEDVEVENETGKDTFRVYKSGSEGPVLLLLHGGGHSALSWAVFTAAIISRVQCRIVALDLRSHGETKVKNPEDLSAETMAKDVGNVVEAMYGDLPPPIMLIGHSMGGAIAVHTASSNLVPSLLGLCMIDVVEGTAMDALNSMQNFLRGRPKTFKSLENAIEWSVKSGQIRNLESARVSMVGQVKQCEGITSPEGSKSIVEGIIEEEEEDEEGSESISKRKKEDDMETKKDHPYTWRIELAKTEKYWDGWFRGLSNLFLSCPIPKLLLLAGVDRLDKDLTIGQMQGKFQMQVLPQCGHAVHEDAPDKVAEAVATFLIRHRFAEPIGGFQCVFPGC
Sequence of Bcl-2-like protein 1 (Homo sapiens) (Q07817 whole entry, looked up): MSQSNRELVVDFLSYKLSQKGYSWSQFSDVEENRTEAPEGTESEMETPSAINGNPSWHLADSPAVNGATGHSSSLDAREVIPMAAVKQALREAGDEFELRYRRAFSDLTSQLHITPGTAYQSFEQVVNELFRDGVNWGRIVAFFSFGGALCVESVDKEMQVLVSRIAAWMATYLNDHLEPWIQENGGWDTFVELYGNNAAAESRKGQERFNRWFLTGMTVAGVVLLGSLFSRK
Sequence of Induced myeloid leukemia cell differentiation protein Mcl-1 (Homo sapiens) (Q07820 whole entry, looked up): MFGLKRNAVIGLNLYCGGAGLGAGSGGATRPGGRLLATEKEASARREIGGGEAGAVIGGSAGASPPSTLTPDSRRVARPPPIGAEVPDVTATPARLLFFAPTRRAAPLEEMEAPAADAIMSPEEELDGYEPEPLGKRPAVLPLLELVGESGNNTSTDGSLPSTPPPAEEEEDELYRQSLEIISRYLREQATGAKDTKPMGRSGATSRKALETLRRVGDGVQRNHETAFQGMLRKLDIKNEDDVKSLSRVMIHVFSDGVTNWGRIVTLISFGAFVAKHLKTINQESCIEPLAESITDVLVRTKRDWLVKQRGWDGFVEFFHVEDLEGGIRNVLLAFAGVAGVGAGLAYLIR
Sequence of Insulin-degrading enzyme (Homo sapiens) (P14735 whole entry, looked up): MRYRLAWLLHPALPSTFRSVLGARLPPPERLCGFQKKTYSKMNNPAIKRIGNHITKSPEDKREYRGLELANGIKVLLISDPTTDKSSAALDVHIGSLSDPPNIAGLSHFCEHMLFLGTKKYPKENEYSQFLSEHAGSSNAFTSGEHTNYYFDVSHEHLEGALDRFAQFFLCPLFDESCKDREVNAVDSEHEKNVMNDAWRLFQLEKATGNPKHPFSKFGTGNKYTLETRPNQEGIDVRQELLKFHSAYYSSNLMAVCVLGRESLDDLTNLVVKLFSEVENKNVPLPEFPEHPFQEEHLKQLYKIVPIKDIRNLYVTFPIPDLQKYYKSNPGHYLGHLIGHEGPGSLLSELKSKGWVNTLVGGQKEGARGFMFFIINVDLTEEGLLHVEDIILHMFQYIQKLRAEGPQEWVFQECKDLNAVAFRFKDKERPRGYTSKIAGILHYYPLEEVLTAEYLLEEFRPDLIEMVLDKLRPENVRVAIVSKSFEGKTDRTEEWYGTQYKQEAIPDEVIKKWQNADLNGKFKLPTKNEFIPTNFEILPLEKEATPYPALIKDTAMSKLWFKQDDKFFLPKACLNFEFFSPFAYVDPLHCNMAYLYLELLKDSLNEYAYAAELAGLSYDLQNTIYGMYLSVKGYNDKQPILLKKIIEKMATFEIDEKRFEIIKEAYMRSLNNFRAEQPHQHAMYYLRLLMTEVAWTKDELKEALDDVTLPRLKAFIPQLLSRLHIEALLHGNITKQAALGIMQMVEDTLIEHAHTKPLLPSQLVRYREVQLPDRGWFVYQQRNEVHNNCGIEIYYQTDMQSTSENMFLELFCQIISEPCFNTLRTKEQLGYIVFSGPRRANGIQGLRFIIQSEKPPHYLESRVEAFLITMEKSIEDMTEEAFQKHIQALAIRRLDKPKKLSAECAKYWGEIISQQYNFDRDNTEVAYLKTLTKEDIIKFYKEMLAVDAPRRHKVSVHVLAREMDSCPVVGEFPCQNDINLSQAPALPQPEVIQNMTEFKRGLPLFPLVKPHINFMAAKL

As for `Cc1sc2ncnc(OCC(=O)N3CCN(S(=O)(=O)c4ccc(Cl)cc4)CC3)c2c1C`, the inhibition in assay [1] was 11.1%.
As for `COc1ccc(N2CC(C(=O)NCCN3C(=O)S/C(=C\c4cccnc4)C3=O)CC2=O)c(OC)c1` (stereo not given), the inhibition in [2] is -1.58%; in assay [3], -8.97%; in assay [4], 0.49%.
Consider `Brc1ccc(N=NNc2ccccc2)cc1`, for which the inhibition in assay [1] was 31.4% (active).
Regarding `CCNc1ccccc1CP(=O)(c1ccccc1)c1ccccc1O` (stereo not given), in assay [1], the inhibition is 8.88%.
Regarding `Cc1cc(C)c(/C=C2\C(=O)Nc3ccccc32)[nH]1`, the inhibition in [2] was 147% (active); in [3], 168% (active); in assay [5], 83.6% (active); in assay [6] it was 5.65%. Further, the values for the activation in assay [7] and in assay [8] were 0.33% and 7.13% (active), respectively.
For the compound `CCCCN(CC)CCCNC(=O)c1cn(C)c2ccc(S(=O)(=O)N(C)C3CCCCC3)cc2c1=O`, the inhibition in assay [1] is 14.5%.
On the same count and under the same terms, the figure for `COc1ccc(NC(=O)c2c[nH]n3c(=O)cc(C4CCN(C(=O)OC(C)(C)C)CC4)nc23)cc1Cl` is 25.1%.
For the compound `C=C1c2c(Cl)ccc(O)c2C(O)=C2C(=O)[C@]3(O)C(O)=C(C(N)=O)C(=O)[C@@H](N(C)C)[C@@H]3[C@@H](O)C12` (stereo not given in full), the inhibition in assay [2] is 37.7% (active); in assay [3], 79% (active); in [9], 102% (active); in [10], 101% (active); in [11], 104% (active); in assay [12] it was 102% (active). Moreover, the inhibition is 105% (active) in [13], 104% (active) in [14], -9.22% in assay [15] and 20.7% (active) in [16].
On to `COc1ccc(Nc2ncnc3sc(-c4ccccc4)cc23)cc1OC`, for which the inhibition in [1] is 6.82%.
Regarding `CC12CCC(C(=O)N(NC(=O)c3ccccc3O)C1=O)C2(C)C` (stereo not given), the inhibition in assay [2] is 10.1%; in assay [3] it was 41.1% (active); in [15], 23.1% (active); in assay [16], 30% (active).
Regarding `COc1ccc(/C=N/Nc2cc(C)nc3ccc(Br)cc23)cc1`, in assay [1], the inhibition is 12.9%.
For the compound `Cc1cc2nc3c(=O)n(Cc4ccccc4)c(=O)[nH]c3nc2cc1N`, the inhibition is 198% (active) in [2]; 66.8% (active) in assay [5]; 8.2% in [6]; 29.3% (active) in [4]; 82.2% (active) in assay [17].
`Cn1c(=N)n(CC(=O)c2ccc(Br)cc2)c2ccccc21`: the inhibition in assay [1] was 13.3%.
The same measure, in the same setting: the figure for `COc1ccc(NS(=O)(=O)c2ccc3oc(Nc4ccc5c(c4)OCCO5)nc3c2)cc1` is 12.1%; for `O=C1C=C(N2CCOCC2)c2ccccc2C1=O` it is 41% (active); for `Cc1ccccc1OCC(=O)NC(=S)Nc1cccc2cc(O)ccc12` it is 20.7%.
For the compound `CCN1CC=C2C(C#N)=C(N)C(C#N)(C#N)[C@H](c3ccoc3)[C@H]2C1`, the inhibition in [2] was 97.5% (active); in [3], 114% (active); in assay [18], 10.3%.
For the compound `Cc1cc(C)c2c(N)c(-c3nc4ccccc4[nH]3)sc2n1`, in [1], the inhibition was 3.16%.
Regarding `Cc1ccc(Cn2nnc3c(=O)[nH]c(C4CCN(S(=O)(=O)/C=C/c5ccccc5)CC4)nc32)cc1`, in [1], the inhibition was 23.8%.
On the same count and under the same terms, the value for `CC(C)=NNc1nc2sc3c(c2c(=O)[nH]1)CC(C)(C)OC3` was 14.6%; that for `Oc1cccc(Nc2nc(O)c(/C=C3\C=Nc4ccccc43)s2)c1` was -7.79%; that for `CCCN(CC(=O)Nc1ccccc1C)C(=O)COC(=O)CSc1ccc([N+](=O)[O-])cc1` was 17.4%.
Still for that read-out and setting: the figure for `Nc1ccc(N2CCCCC2)c2nonc12` is 11.3%.
As to `CCOC(=O)C1CCCN(C(=O)C2c3ccccc3Oc3ccccc32)C1` (stereo not given), in [1], the inhibition is 16%.
For the compound `CCN(CC)S(=O)(=O)c1cc(NC(=O)C(C)N2CCN(c3ccccn3)CC2)ccc1C` (stereo not given), the inhibition in [1] was 18.6%.
`O=C(Nc1ccc(-c2csc(Nc3ccc(Cl)cc3)n2)cc1)c1cccc(C(F)(F)F)c1`: the inhibition in [1] was -1.3%.
For the compound `C/C(=N/Nc1ccnc2cc(Cl)ccc12)c1ccc(O)cc1`, the inhibition in assay [1] is 10.9%.
With `COc1ccc(NC(C(=O)Nc2cccc(C(C)=O)c2)c2ccccc2)cc1` (stereo not given), in assay [1], the inhibition was 36% (active).
Take `Cc1ccc(NS(=O)(=O)c2ccc3c(c2)C(=O)c2ccccc2C3=O)c(C)c1`: in assay [1], the inhibition was 24.5%.
Same read-out and setting: the figure for `COC(=O)N1C(=O)[C@](c2ccccc2)(C2CCCCC2)N1C(=O)OC` is 76.6% (active); for `N#C/C(=C(\O)c1cc(Cl)sc1Cl)c1nc2ccccc2[nH]1` it is 21.8%; for `CCOC(=O)c1ccc(NC(=O)Nc2ccc3c4c(cccc24)C(=O)N3CC)cc1` it is 16.2%.
For `COc1cc2c(C#N)c(N3CCN(c4ccccc4OC)CC3)nc(N)c2c(N)n1`, in assay [1], the inhibition was 78% (active).
As for `Cc1cccnc1Nc1nc(-c2ccc(O)c(O)c2)cs1`, the inhibition in assay [1] is 14.8%.
Consider `CCc1ccc(-c2cc(C(=O)N/N=C/c3c[nH]c4ccccc34)[nH]n2)cc1`, for which the inhibition in [1] is 12%.
With `COc1ccc(Nc2ncnc3sc(-c4ccccc4)cc23)cc1`, the inhibition in assay [1] is 10.1%.
Still for that read-out and setting: the value for `COc1ccc(NS(=O)(=O)c2ccc(N/N=C(\C)c3ccncc3)c([N+](=O)[O-])c2)cc1` was 26.3% (active); that for `Cc1ccc(S(=O)(=O)c2nnn3c2nc(N2CCOCC2)c2ccccc23)c(C)c1` was 21.9%.
As to `O=C(N/N=C/c1cc(Cl)c(O)c(Cl)c1)c1cc2c(ccc3ccccc32)o1`, the inhibition in [1] is 38.5% (active).
Regarding `Cc1cc(NS(=O)(=O)c2ccc(Nc3nc(-c4sc(NC(=O)c5ccccc5)nc4C)cs3)cc2)no1`, the inhibition in assay [1] was 70.6% (active).
Regarding `CC(C)(C)c1cc(C(=O)N/N=C/c2ccc(-c3ccccc3[N+](=O)[O-])o2)n[nH]1`, the inhibition in assay [1] was 1.81%.
Take `COc1ccc(/C=C/c2c(-c3ccc(OC)cc3)oc3cccnc23)cc1`: in assay [1], the inhibition is 24.5%.
The same measure, in the same setting: the figure for `CC(Sc1nnc(NC2CCCCC2)s1)C(=O)Nc1ccc2c(c1)C(=O)c1ccccc1C2=O` (stereo not given) is -4.4%; for `O=C(/C=C1\NC2(CCCC2)Cc2ccccc21)C(=O)N/N=C/c1ccc(O)c(O)c1` it is -18.9%.
On the same count and under the same terms, the value for `CCOc1ccc2nc(SCC(=O)Nc3ccc4c(c3)OCCO4)[nH]c2c1` was 25.3%.
